Results from PubChem BioAssay (NCI).
“And” between values parts separate entries of the source, which are not always exact repeats. Identical values can stand only once. About 83,000 compounds went through this panel and 20% of them were active in at least one assay; those are over-represented in the sample as a whole.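 Negative percent growth values reflect cell death: -40 means 40% of the cells present at the start died, and -100 means all died.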 The source made the active and inactive calls. Rule for the calls: active = growth percent below 10; inactive = the rest.

What was measured:
Test in all cases: NCI-60 one-dose screen, 48 h (100 = growth as untreated, 0 = no growth, -100 = all killed)
DU-145 prostate = test system: DU-145 prostate
K-562 leukemia = test system: K-562 leukemia
MALME-3M melanoma = test system: MALME-3M melanoma
MDA-MB-231 breast = test system: MDA-MB-231 breast
RXF 393 renal = test system: RXF 393 renal
SF-268 CNS = test system: SF-268 CNS
SF-295 CNS = test system: SF-295 CNS
UACC-257 melanoma = test system: UACC-257 melanoma
M14 melanoma = test system: M14 melanoma
HCT-15 colon = test system: HCT-15 colon
HT29 colon = test system: HT29 colon
SNB-75 CNS = conditions: 10 µM unless noted
SNB-19 CNS = test system: SNB-19 CNS
U251 CNS = test system: U251 CNS
PC-3 prostate = test system: PC-3 prostate
SK-MEL-5 melanoma = test system: SK-MEL-5 melanoma
UACC-62 melanoma = test system: UACC-62 melanoma
LOX IMVI melanoma = test system: LOX IMVI melanoma
SK-MEL-28 melanoma = test system: SK-MEL-28 melanoma
SF-539 CNS = test system: SF-539 CNS

Measured: growth

CN1CCN(c2ccc([N+](=O)[O-])c3no[n+]([O-])c23)CC1
inactive: SK-MEL-28 melanoma; 10 µM 17.3%
active: DU-145 prostate; 10 µM unless noted -27.4% | K-562 leukemia; 10 µM unless noted -18.4% | MALME-3M melanoma; 10 µM unless noted -78.8% | MDA-MB-231 breast; 10 µM unless noted -32.1% | RXF 393 renal; 10 µM unless noted -92.8% | SF-268 CNS; 10 µM unless noted -41.4% | SF-295 CNS; 10 µM unless noted -52% | UACC-257 melanoma; 10 µM unless noted -95.6% | M14 melanoma; 10 µM unless noted -65.2% | HCT-15 colon; 10 µM unless noted -56.3% | HT29 colon; 10 µM unless noted -51.8% | SNB-75 CNS -78.2% | SNB-19 CNS; 10 µM unless noted -30.5% | U251 CNS; 10 µM unless noted -95.6% | PC-3 prostate; 10 µM unless noted -65.9% | SK-MEL-5 melanoma; 10 µM unless noted -46.6% | UACC-62 melanoma; 10 µM -58.8% | LOX IMVI melanoma; 10 µM unless noted -46.2%

CC1CCC2(NC1)OC1CC3C4CCC5CC(OC6OC(CO)C(OC7OC(CO)C(O)C(OC8OCC(O)C(O)C8O)C7OC7OC(CO)C(O)C(O)C7O)C(O)C6O)CCC5(C)C4CCC3(C)C1C2C (stereo unspecified)
active: UACC-62 melanoma; 100 µM -77.3% and -86.4%

C[C@H]1CCC/C=C/[C@@H]2C[C@H](O)C[C@H]2[C@H](O)/C=C/C(=O)O1
inactive: RXF 393 renal; 10 µM unless noted 11% | SF-268 CNS; 10 µM unless noted 10.3% | SF-295 CNS; 10 µM unless noted 20.9% | SF-539 CNS; 10 µM unless noted 27.1% | UACC-257 melanoma; 10 µM unless noted 13.1% | SNB-19 CNS; 10 µM unless noted 38.3% | U251 CNS; 10 µM unless noted 20.6% | UACC-62 melanoma; 10 µM 20.9%
active: DU-145 prostate; 10 µM unless noted -7.84% | K-562 leukemia; 10 µM unless noted 5.56% | MALME-3M melanoma; 10 µM unless noted -73% | MDA-MB-231 breast; 10 µM unless noted -68% | M14 melanoma; 10 µM unless noted -9.75% | HCT-15 colon; 10 µM unless noted -28.2% | HT29 colon; 10 µM unless noted -53.5% | SNB-75 CNS -19.7% | PC-3 prostate; 10 µM unless noted -14.6% | SK-MEL-5 melanoma; 10 µM unless noted -96.7% | LOX IMVI melanoma; 10 µM unless noted -69.4%

O=C1c2ccccc2C(=O)C(Cl)C1Cl (stereo unspecified)
inactive: DU-145 prostate; 10 µM unless noted 97.8% | SF-268 CNS; 10 µM unless noted 87.5% | SF-295 CNS; 10 µM unless noted 94.3% | SF-539 CNS; 10 µM unless noted 89.5% | M14 melanoma; 10 µM unless noted 76.7% | HT29 colon; 10 µM unless noted 96.8% | SNB-75 CNS 54% | SNB-19 CNS; 10 µM unless noted 69.5% | U251 CNS; 10 µM unless noted 83% | PC-3 prostate; 10 µM unless noted 71.8% | SK-MEL-5 melanoma; 10 µM unless noted 86.3% | UACC-62 melanoma; 10 µM 70.9% | SK-MEL-28 melanoma; 10 µM 87.9%
active: K-562 leukemia; 10 µM unless noted -7.91% | MALME-3M melanoma; 10 µM unless noted -98.5% | RXF 393 renal; 10 µM unless noted -9.44% | UACC-257 melanoma; 10 µM unless noted 0.891% | HCT-15 colon; 10 µM unless noted -86.6%

S=C(SSC(=S)N1CCCCC1)N1CCCCC1
inactive: DU-145 prostate; 10 µM 107% | K-562 leukemia; 10 µM 102% | MALME-3M melanoma; 10 µM 124% | MDA-MB-231 breast; 10 µM 104% | RXF 393 renal; 10 µM 114% | SF-268 CNS; 10 µM 101% | SF-295 CNS; 10 µM 97.3% | SF-539 CNS; 10 µM 104% | UACC-257 melanoma; 10 µM 87.7% | UACC-257 melanoma; 100 µM 40.5% | M14 melanoma; 10 µM 92.6% | HCT-15 colon; 10 µM 90.1% | HT29 colon; 10 µM 104% | SNB-75 CNS 50.5% [100 µM] | SNB-19 CNS; 10 µM 92.8% | SNB-19 CNS; 100 µM 56.5% | U251 CNS; 10 µM 88% | PC-3 prostate; 10 µM 83.6% | PC-3 prostate; 100 µM 18% | SK-MEL-5 melanoma; 10 µM 93.9% | UACC-62 melanoma; 10 µM 96.7% | LOX IMVI melanoma; 10 µM 87.1% | SK-MEL-28 melanoma; 10 µM 105%
active: DU-145 prostate; 100 µM 9.68% | K-562 leukemia; 100 µM -13.7% | MALME-3M melanoma; 100 µM -76.9% | MDA-MB-231 breast; 100 µM -35.8% | RXF 393 renal; 100 µM -15.7% | SF-268 CNS; 100 µM 0.593% | SF-295 CNS; 100 µM 1.68% | SF-539 CNS; 100 µM -61.6% | M14 melanoma; 100 µM -49.6% | HCT-15 colon; 100 µM 5.6% | HT29 colon; 100 µM -61.4% | U251 CNS; 100 µM -43.7% | SK-MEL-5 melanoma; 100 µM -18% | UACC-62 melanoma; 100 µM 2.29% | LOX IMVI melanoma; 100 µM -45.9% | SK-MEL-28 melanoma; 100 µM -41.6%
